ALOX12 inhib – qHTS Assay for Inhibitors of 12-hLO (12-human lipoxygenase); purified 12-hLO, xylenol orange hydroperoxide absorbance; Potency, µM (highest dose often 57.1 µM), without a hit: top-dose activity change, negative = inhibition, usual class: inhibitors; 0.12% of 150,000 active; active means well fitted inhibition curve with a large enough effect; inconclusive means small, poorly fitted or top-dose-only effect; further: potency means the concentration at half of the fitted maximal effect; nearly all actives have a fitted effect of over 55% in size
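Hydroperoxide formation by human 12-lipoxygenase from 40 uM arachidonic acid was followed colorimetrically via ferric-xylenol orange complex, using the 573/405 nm absorbance ratio. Enzyme concentration was 150 nM, with 30 min reaction at room temperature.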
Lamin A splicing – qHTS Assay for Modulators of Lamin A Splicing. HeLa LMNA splicing GFP/RFP minigene ratio, 48 h. Potency, µM (titrated, usually from 46.1 µM), inactives show at the top dose ratio change, negative = inhibition, actives largely listed as inhibitors. 0.01% of 200,000 active. AID 1487, 2009; active means well fitted inhibition curve with a large enough effect in the signal ratio, with a control signal flat, not every such curve was filed as active; inconclusive means small, poorly fitted or top-dose-only effect, or effect the other way, or a change in a side signal; the % refers to the signal ratio; further: potency means the concentration at half of the fitted maximal effect
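S3 HeLa cells stably expressing lamin A-EGFP splicing minigene plus DsRed2, 600 cells/well, 48 h compound exposure at 37C. Laser-scanning cytometry; analysed as GFP (500-530 nm)/RFP (575-640 nm) total intensity ratio; 0.5% DMSO vehicle.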
ALDH1A1 block – qHTS Assay for Inhibitors of Aldehyde Dehydrogenase 1 (ALDH1A1); Purified ALDH1A1, NADH fluorescence, propionaldehyde substrate; Aldehyde dehydrogenase 1A1 (Homo sapiens), P00352; 7.3% of 220,000 active; Potency, µM (highest dose often 75.3 µM), without a hit: at the top dose activity, negative = inhibition, actives largely listed as inhibitors;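 further: potency means the concentration at half of the fitted maximal effect; plate controls were no enzyme wells and a reference inhibitor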
Target sequence (P00352 whole entry, looked up): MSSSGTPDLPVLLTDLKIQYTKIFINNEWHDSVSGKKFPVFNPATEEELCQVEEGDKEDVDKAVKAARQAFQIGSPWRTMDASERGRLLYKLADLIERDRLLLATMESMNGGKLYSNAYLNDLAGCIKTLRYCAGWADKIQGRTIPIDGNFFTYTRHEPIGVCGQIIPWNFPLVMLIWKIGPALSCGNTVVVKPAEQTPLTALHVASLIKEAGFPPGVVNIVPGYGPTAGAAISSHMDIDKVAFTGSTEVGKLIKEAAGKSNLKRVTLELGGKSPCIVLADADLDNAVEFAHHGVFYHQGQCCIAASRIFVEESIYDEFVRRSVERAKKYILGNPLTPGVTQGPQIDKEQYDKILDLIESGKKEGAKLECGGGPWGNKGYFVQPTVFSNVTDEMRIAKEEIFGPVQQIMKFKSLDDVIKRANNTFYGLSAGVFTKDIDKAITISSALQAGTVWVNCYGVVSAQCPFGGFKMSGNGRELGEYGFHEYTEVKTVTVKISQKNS
HPGD inh – qHTS Assay for Inhibitors of HPGD (15-Hydroxyprostaglandin Dehydrogenase) | 15-hydroxyprostaglandin dehydrogenase [NAD(+)] (Homo sapiens), P15428 | purified HPGD, NADH fluorescence kinetic, PGE2 substrate | Potency, µM, inactives show at the top dose activity change, negative = inhibition, usual class: inhibitors | 4.3% of 150,000 active; further: potency means the concentration at half of the fitted maximal effect
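NADH formation kinetics: reaction with 30 uM PGE2 and 1 mM NAD+ (final), 20 nM enzyme, Tris-HCl pH 8 with Tween 20, after 15 min compound preincubation at room temperature. Fluorescence change, last versus first of five reads.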
PNC assembly inh – High Content Assay for Compounds that inhibit the Assembly of the Perinucleolar Compartment. 3.1% of 140,000 active. activity change (PNC), negative = inhibition, % at 10 µM. PC3M PTB-GFP, PNC prevalence imaging, 16 h; active compounds read low;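 active means readout at or below -70, meaning at least 70% loss of cells showing the perinucleolar compartment, a nuclear body marking cancer cells; inconclusive means readout between -30 and a set limit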;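 further: plate controls were DMSO wells for no effect and camptothecin positive control wells for full effect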
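Read-out is percentage of cells bearing a perinucleolar compartment, from automated 20x imaging of fixed, Hoechst-stained PC3M PTB-GFP cells. Cells were seeded 4 h, then exposed 16 h to compound (23 nl of library stock) in duplicate plates.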
Numbers without * were called inactive; [ ] = remark or other dose. Rows were chosen to be rich in hits. Some 10% of all compounds tested hit in one or more screens of this group. Unless noted, the call rests on the fitted dose curve; in most records, active means well fitted inhibition curve with a large enough effect (not every such curve was filed as active); inconclusive means small, poorly fitted or top-dose-only effect, or another doubt; inactive means no such curve, though single readings can be large or run the other way. Unless noted, on the % scale 0 is the no-effect control and ±100 the full control effect.

What do the screens show for `CCCCNC(=O)C1CCC(CNS(=O)(=O)c2ccc(C)cc2)CC1` (centres undefined)?
Lamin A splicing: inconclusive; ALDH1A1 block: 10µM*

How did O=C(COC(=O)c1cc(S(=O)(=O)N2CCOCC2)ccc1Cl)Nc1ccc2c(c1)OCO2 do in these assays?
ALOX12 inhib: 2%; Lamin A splicing: 10%; ALDH1A1 block: inconclusive; HPGD inh: -11%; PNC assembly inh: -24

How did Cc1[nH]c2ccc(-c3nnc(SCC(=O)NCc4ccco4)n3Cc3ccccc3)cc2c1C do in these assays?
ALOX12 inhib: -3%; Lamin A splicing: -9%; ALDH1A1 block: 32µM*; HPGD inh: 16µM*; PNC assembly inh: 12

What do the screens show for `C=C[C@H](N)CCC(=O)O`?
ALOX12 inhib: -4%; Lamin A splicing: -10%; ALDH1A1 block: -8%; HPGD inh: -9%

What do the screens show for `Cc1ccc(C(=O)/C=C\C(=O)c2ccc(C)cc2)cc1`?
ALOX12 inhib: 0%; Lamin A splicing: -1%; ALDH1A1 block: 7.1µM*; HPGD inh: 2.2µM*; PNC assembly inh: -10

What do the screens show for `Cc1ccc(CC(=O)Nc2cccc([N+](=O)[O-])c2)cc1`?
Lamin A splicing: -4%[46 µM]; ALDH1A1 block: -5%

How did CCOC(=O)c1ccc(NS(=O)(=O)c2cc3c(cc2C)n(C)c(=O)c(=O)n3C)cc1 do in these assays?
Lamin A splicing: 6%[46 µM]

What do the screens show for `CCOC(=O)c1ccc(NC2=CC(=O)C(=O)c3ccccc32)cc1`?
ALOX12 inhib: 0%; Lamin A splicing: 17%; ALDH1A1 block: 6%; HPGD inh: 4.5µM*; PNC assembly inh: 18

Results for Cn1c(-c2ccc(F)cc2)cnc1NCc1ccc(F)cc1 ?
ALOX12 inhib: inconclusive; Lamin A splicing: -1%; ALDH1A1 block: inconclusive; HPGD inh: inconclusive; PNC assembly inh: 10

Results for CCCOc1ccc(C(=O)CCNc2ccc(C)c(Cl)c2)cc1 ?
ALOX12 inhib: 5%; Lamin A splicing: 6%; ALDH1A1 block: 18µM*; HPGD inh: -5%; PNC assembly inh: 45

Results for Cc1ccc(NC(=S)N/N=C2\CC3CC=CC23)c(C)c1 (centres undefined) ?
ALDH1A1 block: 25µM*

How did COC(=O)c1ccc(C=O)cc1 do in these assays?
ALOX12 inhib: 5%; ALDH1A1 block: 8.9µM*; HPGD inh: -11%

What do the screens show for `CN(C)c1ccnc(-c2cccc(NS(C)(=O)=O)c2)n1`?
ALOX12 inhib: 2%; Lamin A splicing: inconclusive; ALDH1A1 block: -9%; HPGD inh: -18%

Results for O=C(Oc1ccccc1)N1CCC2(CCCN(c3ccccn3)C2)CC1 ?
ALOX12 inhib: 0%; ALDH1A1 block: inconclusive; HPGD inh: -25%

Results for CN(Cc1ccco1)S(=O)(=O)c1ccc2c(c1)CCN2C(=O)CCC(=O)O ?
ALOX12 inhib: -1%; Lamin A splicing: -1%; ALDH1A1 block: 10%; HPGD inh: 14µM*; PNC assembly inh: 30

Results for COc1cc(/C=C2\SC(=Nc3ccccc3)N(Cc3ccco3)C2=O)ccc1OC(C)C(=O)O (centres undefined) ?
ALOX12 inhib: -6%; Lamin A splicing: inconclusive; ALDH1A1 block: -4%; HPGD inh: -27%; PNC assembly inh: inconclusive

Results for CC(=O)c1ccc(N2C(=O)N(Cc3cccc(C(F)(F)F)c3)c3ccccc3S2(=O)=O)cc1 ?
Lamin A splicing: -19%[46 µM]

How did CCn1nnnc1-c1ccc(OC)c(S(=O)(=O)Nc2ccc(C(=O)OC)cc2)c1 do in these assays?
ALOX12 inhib: -1%; Lamin A splicing: -6%; ALDH1A1 block: 7.1µM*; HPGD inh: -8%; PNC assembly inh: inconclusive

How did Cc1ccc(C(=O)O)cc1-n1c(C)cc(C=O)c1C do in these assays?
ALDH1A1 block: 2µM*

What do the screens show for `COc1cccc(C(CC(=O)NCc2ccco2)NS(=O)(=O)c2ccc(C)cc2)c1OC` (centres undefined)?
ALOX12 inhib: 5%; Lamin A splicing: -17%; ALDH1A1 block: 20µM*; HPGD inh: -9%; PNC assembly inh: -21

How did COc1nc(-c2cnccn2)sc1C do in these assays?
Lamin A splicing: 8%[46 µM]; ALDH1A1 block: -12%

Results for COC(=O)c1ccc2c(=O)n(CCc3ccc(S(N)(=O)=O)cc3)c(SCC(=O)C(C)(C)C)nc2c1 ?
Lamin A splicing: -10%[46 µM]

Results for CC(=O)NCCNc1ncnc2ccc(-c3ccccc3C(F)(F)F)cc12 ?
Lamin A splicing: -3%; ALDH1A1 block: -8%

Results for O=C(CC(c1ccccc1)c1ccco1)N1CCCCC1 (centres undefined) ?
Lamin A splicing: 25%[46 µM]; ALDH1A1 block: -5%

How did COc1ccccc1CNC(=O)CN1C(=O)CSc2ccc(S(=O)(=O)N3CCCC3)cc21 do in these assays?
Lamin A splicing: 4%[46 µM]; ALDH1A1 block: -8%

How did Cc1nn(Cc2c(Cl)cccc2Cl)c(C)c1NC(=O)CCCn1nc([N+](=O)[O-])c(Cl)c1C do in these assays?
ALOX12 inhib: 1%; Lamin A splicing: -9%; ALDH1A1 block: 6.3µM*; HPGD inh: -4%; PNC assembly inh: 65

Results for CC(C)(O)c1cc(=O)sc2nc3ccccc3n12 ?
ALOX12 inhib: -3%; Lamin A splicing: -6%; ALDH1A1 block: 3%; HPGD inh: -11%; PNC assembly inh: -100*

How did COc1cc(C(=O)OCC(=O)NC(=O)c2cccn2C)ccc1OC(F)F do in these assays?
ALDH1A1 block: 3%

What do the screens show for `CCN(CC(=O)NCc1cccs1)c1ccc(S(=O)(=O)N2CCOCC2)cn1`?
ALOX12 inhib: -3%; Lamin A splicing: -4%; ALDH1A1 block: inconclusive; HPGD inh: -11%; PNC assembly inh: 15

Results for Cc1ccc(C(=O)O/N=C/c2c(N3CCOCC3)n(C)c3ccccc23)cc1 ?
ALOX12 inhib: 8%; Lamin A splicing: inconclusive; ALDH1A1 block: inconclusive; HPGD inh: inconclusive; PNC assembly inh: 82

Results for CCCNC(=O)c1cc(-c2ccc(OC)cc2)n(CCCOC)c1C ?
ALOX12 inhib: -2%; Lamin A splicing: -14%; ALDH1A1 block: inconclusive; HPGD inh: 8.9µM*; PNC assembly inh: inconclusive

What do the screens show for `CCN1CCCC1CN(Cc1cc2ccc(C)cc2[nH]c1=O)C(=S)Nc1ccccc1OC` (centres undefined)?
ALOX12 inhib: 2%; Lamin A splicing: 1%; ALDH1A1 block: 14%; HPGD inh: -10%; PNC assembly inh: -5

Assay outcomes (PubChem BioAssay)
